# HCMV inh: qHTS Assay for inhibitors of the human cytomegalovirus (HCMV). HFF cells, HCMV-luciferase reporter, 72 h; hits give low values. activity change, negative = inhibition, % at 57.5 µM. AID 1259415, 2018. 410,000 tested, 4.5% active; in the data active = activity change below about -60%; inconclusive = no clear call, values can overlap the other calls; inactive = above about -39%
#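 HFF cells seeded 16 h at 37C, treated with compounds, infected with luciferase-reporter HCMV at MOI 1 PFU/cell; luciferase read at 72 h post infection, normalized to buffer-only and Salinomycin controls.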
# Lassa entry inh: qHTS for Inhibitors of binding or entry into cells for Lassa Virus | Lassa virus pseudotype entry inhibition, cell reporter | Potency, µM (highest dose often 37.9 µM), for inactives: at the highest dose activity change, negative = inhibition, usual class: inhibitors | 300,000 tested, 1.2% active | AID 540256, 2011; calls by dose curve; tested in HEK293 cells; note: potency is the fitted concentration of half-maximal effect; nearly all actives have a fitted effect of over 50% in size
# MARV entry inh: qHTS for inhibitors of binding or entry into cells for Marburg Virus; Marburg virus pseudotyped entry inhibition, cell reporter; Potency, µM (series often up to 37.8 µM), without a hit: top-dose activity change, negative = inhibition, most hits filed as inhibitors; 300,000 tested, 1.8% active; calls by dose curve; tested in HEK293 cells; note: potency is the fitted concentration of half-maximal effect
# Pf growth 48h: Primary qHTS for delayed death inhibitors of the malarial parasite plastid, 48 hour incubation. Potency, µM (series often up to 28.7 µM), for inactives: top-dose activity change, negative = inhibition, most hits filed as inhibitors. P. falciparum luciferase growth in erythrocytes, 48 h. AID 504832, 2011. 310,000 tested, 5.9% active; note: potency is the fitted concentration of half-maximal effect
#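 Cell-based growth assay: transgenic P. falciparum expressing firefly luciferase, cultured in red cells within RPMI 1640 containing 0.5% w/v Albumax, 24 mM bicarbonate and gentamycin. A drop in luciferase activity indicates inhibition.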
# HCV inh: qHTS Assay for Inhibitors of Hepatitis C Virus (HCV); Huh7.5.1 HCVcc-Cre infection, luciferase reporter, 44 h; Potency, µM (titrated, usually from 41.8 µM), without a hit: at the top dose activity change, negative = inhibition, usual class: inhibitors; AID 651820, 2012; 340,000 tested, 3.4% active; note: potency is the fitted concentration of half-maximal effect
#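 Cells (1,000/well) were plated 4 h before compound, then infected with HCVcc-Cre virus (~0.5 moi). After 44 h further culture, infection was read as luciferase luminescence following a 15 min substrate incubation at room temperature.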
# Pf growth 96h: Primary qHTS for delayed death inhibitors of the malarial parasite plastid, 96 hour incubation | Potency, µM (highest dose often 28.7 µM), without a hit: at the highest dose activity change, negative = inhibition, most hits filed as inhibitors | 320,000 tested, 6.9% active | P. falciparum luciferase reporter growth, 96 h; note: potency is the fitted concentration of half-maximal effect
#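 Compounds incubated with erythrocytes infected by luciferase-expressing P. falciparum (2% hematocrit, 0.05% parasitemia final) for 96 hours, 37 C in 5% CO2. Growth inhibition scored as decreased luciferase luminescence.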
# Active calls of the source: *; i = inactive; u = inconclusive; x = not tested or not shown; ! = not confirmed by another sample; [ ] = dose if it differs, or a comment. An excerpt weighted towards active compounds, which were near 14% of everything screened. Unless noted, calls come from the whole dose curve; as a rule, active = well fitted inhibition curve with a large enough effect; inconclusive = small, poorly fitted or top-dose-only effect, or another doubt; inactive = no such curve, though single readings can be large or run the other way. % is set by controls: 0 for no effect and ±100 for the full control effect.
SMILES,HCMV inh,Lassa entry inh,MARV entry inh,Pf growth 48h,HCV inh,Pf growth 96h
C#CCOCCOCCOCCNc1nc(N2CCOCC2)nc(N2CCN(C(=O)CCCCCCCCCCNC(=O)[C@@H]([C@H](C)CC)n3cc(CCCCCN)nn3)CC2)n1,24.6,x,x,1.17µM*,u,0.828µM*
CCN(CC)C(=O)c1sc(NC(=O)c2cccnc2)c(C(=O)OC)c1C,-9.0,1.2%,-4.3%,0.5%,-25.3%,2.94µM*
CCOc1ccc(Sc2cc(C(=O)NCCc3ccc(OC)c(OC)c3)c3ccccc3n2)cc1,-27.2,-8.2%[46.1 µM],x,x,x,x
COc1ccc(NC(=O)Cn2ccn(-c3ccccc3)c(=O)c2=O)cc1,u,12.5%[46.1 µM],x,x,x,x
O=C(CSc1nc2ccccc2[nH]1)NCc1ccccc1,70.5,x,x,28.4%,-2.1%,u
Cc1c(Cl)cccc1NC(=O)Cn1nc(C(F)(F)F)c2c1CCC2,10.7,11.0%[46.1 µM],-10.2%[46.1 µM],x,x,x
Cc1cccc(OCC(=O)Nc2ccc3c(c2)OCO3)c1C,2.5,7.2%,0.9%[46.1 µM],7.9%,u,2.9%
COC(=O)C1=CNC=C(C(=O)OC)C1c1ccc(Cl)cc1,80.7,5.1%,u,9.28µM*,u,1.3%
CCCCCCSc1ccc([C@H]2N[C@@](C)(C(=O)OC)[C@H]3C(=O)N(C)C(=O)[C@@H]23)cc1,8.6,x,x,14.7µM*,u,u
COc1ccccc1OCC(=O)N1CCCC(N2CCN(c3ccc(F)cc3)CC2)C1 (stereo not drawn),-39.8,17.3%,3.6%,-9.1%,x,29.8%
COC(=O)Cc1ccccc1NS(=O)(=O)c1ccc(C)cc1,156.7,x,x,x,x,x
CC(C)(C)C1CCC(OC(=O)c2ccncc2)CC1 (stereo not drawn),-11.0,u,-2.9%,11.7µM*,27.0%,8.8%[5.75 µM]
CCc1ccc(N(C(=O)c2snc(C(N)=O)c2N)C(C(=O)NCC2CCCO2)c2ccco2)cc1 (stereo not drawn),-60.4*,-15.4%,-14.0%[46.1 µM],u,-10.2%,11.2%
Cn1c(=O)[nH]c(=O)c2c1nc(SCCC(=O)O)n2Cc1cccc(Br)c1,3.2,-2.5%[46.1 µM],3.8%[46.1 µM],-17.1%,-1.2%,5.2%
O=C(Cn1c(SCC(=O)Nc2ccc(F)cc2)nc2ccccc21)NCc1ccc(Cl)cc1,-74.0*,u,x,x,x,x
CCOc1ccccc1NC(=O)CSc1nc2c(oc3ccccc32)c(=O)n1C(C)C,11.6,x,-14.1%[46.1 µM],x,x,x
COc1ccc(C=CC(=O)c2ccc(OCc3ccccc3)c(OC)c2)cc1OC,-87.4*,x,x,x,x,x
Oc1ccccc1/C=N/n1cnnc1,42.8,-6.8%,5.5%,x,16.9%,-23.2%
CC(C)(C)C1CCc2nc(NC(=O)c3cccc(Cl)c3)sc2C1 (stereo not drawn),-90.4*,0.9%[46.1 µM],u,x,x,x
C[C@H](CO)N1C[C@H](C)[C@H](CN(C)C(=O)Nc2ccnc(N3CCOCC3)c2)OCc2cnnn2CCCC1=O,7.1,x,x,x,x,x
CCN(CC)C(=O)CSc1nc2ccccc2c(=O)n1CCC(=O)NCc1ccc(F)cc1,-13.9,-4.3%,-3.8%,9.28µM*,u,u
COc1cccc(C2=NN(C(=O)c3ccccc3)C(O)(C(F)(F)F)C2)c1 (stereo not drawn),84.0,15.4%,u,8.7%,-8.5%,x
COc1cccc(CN2C(=NC(=O)CCC3CCCC3)SC3CS(=O)(=O)CC32)c1 (stereo not drawn),-32.5,x,x,-20.7%,-3.0%,u
O=C1/C(=C/c2cccnc2)CC/C1=C\c1cccnc1,-98.7*,-2.8%[46.1 µM],u,u,2.2%,u
COc1ccccc1NS(=O)(=O)c1cccc(C(=O)N/N=C/c2ccc3c(c2)OCCO3)c1,-63.4*,10.2%,0.1%,9.4%,3.2%,38.2%
SMILES,HCMV inh,Lassa entry inh,MARV entry inh,Pf growth 48h,HCV inh,Pf growth 96h
COc1ccccc1Cn1c(C)c(C(=O)NCCC#N)sc1=O,57.3,x,x,x,x,x
CCN(CC)C(=O)c1ncn2c1C(=O)NC[C@H]2C,-28.7,x,x,x,x,x
COc1ccc(C)cc1Nc1n[n+](-c2ccccc2)c(-c2cc(OC)c(OC)cc2Br)s1,6.9,x,x,u,-27.9%,9.28µM*
c1ccc2c(c1)OCCOCCOCCOCCOCCOc1ccccc1OCCOCCOCCO2,-97.9*,u,u,u,u,7.38µM*
CCOCCCN(C)C1CCN(C(=O)c2oc3ccccc3c2NC(=O)Cc2ccc([N+](=O)[O-])cc2)CC1,-19.2,-4.3%[46.1 µM],u,0.0%,-27.5%,-13.7%
Cc1ccc2[nH]c(C(=O)NCCN3CCCC3)cc2c1,6.5,-5.0%[46.1 µM],u,u,-18.2%,11.7µM*
COc1cc(/C=C/C(=O)OCc2csc(CC(=O)Nc3ccc(C)cc3)n2)ccc1OCC#N,0.0,x,x,u,u,13.1µM*
O=C(NCCCN1CCCCC1)c1cc(Sc2ccc(Cl)cc2)nc2ccccc12,-70.7*,18.6%[46.1 µM],x,x,x,x
Cc1ccc(N(C)S(=O)(=O)c2ccc3c(c2)NC(=O)C(C)S3)cc1 (stereo not drawn),u,x,x,3.29µM*,u,u
COc1ccc(N(Cc2ccccc2)C(=O)OC(C)(C)C)c(C(=O)N(C)OC)c1,-30.6,x,x,x,14.9%,x
COc1cc(NCCCn2ccc(NC(=O)OCc3ccccc3)nc2=O)cc(OC)c1OC,25.7,x,x,x,-6.9%,x
COc1ccc(C)cc1Nc1n[n+](-c2ccccc2)c(-c2c(OC)ccc3ccccc23)s1,-100.9*,x,x,3.7µM*,31.6µM*,u
CCN(c1ccccc1)S(=O)(=O)c1ccc(NN)nc1,28.6,x,x,13.1µM*,u,u
CC(C)CCC(CC(C)O)c1n[nH]c(=S)n1-c1ccccc1 (stereo not drawn),13.0,1.8%,u,-1.3%,8.5%,2.33µM*
N#CCC(=O)N/N=C/c1cccc(Oc2ccccc2)c1,u,u,u,246.5%,-13.2%,-3.4%
COc1ccc(C(C)=O)cc1COc1ccccc1[N+](=O)[O-],10.7,-23.9%[46.1 µM],-1.6%[46.1 µM],5.5%,6.31µM*,7.5%
Cc1cccc(NC(=O)Nc2nnc(N3CCCC3)s2)c1,20.0,-20.1%[46.1 µM],u,x,x,x
S=C(NCc1ccccc1)Nc1ccncc1,u,u,13.5%[46.1 µM],u,1.78µM*,u

# High-throughput results as filed in PubChem.
